Measurements from PubChem BioAssay AID1159580 (chemical genetic matrix, 2015).
About 2,000 (36%) of roughly 5,500 compounds were called active. Inconclusive results (about 18%) are left out. Cut-off read from the data, not from the text of the source: active = normalized growth mostly below about 0.91 (no sharp cut-off); inconclusive = no clear call, values can overlap the other calls; inactive = mostly above about 0.92. The list shows a part of the results.

Assay: chemical genetic growth profiling, strain panel (AID 1159580);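 note: tested at 20 µM; growth read once vehicle control cultures reached saturation at 30 °C; 1 = growth at the plate median or of vehicle wells; lower values mean less growth of the strain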
Details: S. cerevisiae deletion strains, growth OD

Measured: normalized growth

COC(=O)[C@@H]1OC(=O)C2OC23[C@@]1(C)CCC1[C@@]2(C)CCC(=O)C(C)(C)C2C[C@@H](OC(C)=O)[C@]13C (stereo not given in full)
inactive: locus YAL021C, strain ccr4, active compounds read low 1.01 | locus YAL026C, strain drs2, active compounds read low 1.01 | locus YAL030W, strain snc1, active compounds read low 1.01 | locus YBL061C, strain skt5, active compounds read low 1.01 | locus YBR009C, strain hhf1, active compounds read low 1.01 | locus YBR021W, strain FUR4, active compounds read low 1.03 | locus YBR023C, strain chs3, active compounds read low 1.01 | locus YBR171W, strain sec66, active compounds read low 1.02 | locus YBR229C, strain ROT2, active compounds read low 1.01 | locus YBR231C, strain swc5, active compounds read low 1.01 | locus YBR279W, strain paf1, active compounds read low 1.02 | locus YCL011C, strain gbp2, active compounds read low 1.01 | locus YCL016C, strain dcc1, active compounds read low 1.02 | locus YCL029C, strain bik1, active compounds read low 1.04 | locus YCL061C, strain MRC1, active compounds read low 1.01 | locus YCL069W, strain vba3, active compounds read low 1.01 | locus YCR088W, strain abp1, active compounds read low 1.02 | locus YDL005C, strain med2, active compounds read low 1.02 | locus YDL035C, strain GPR1, active compounds read low 1.05 | locus YDL040C, strain nat1, active compounds read low 1.02 | locus YDL074C, strain BRE1, active compounds read low 1.14 | locus YDL101C, strain DUN1, active compounds read low 1.04 | locus YDL185W, strain tfp1, active compounds read low 1.01 | locus YDL192W, strain arf1, active compounds read low 1.02 | locus YDR001C, strain nth1, active compounds read low 1.01 | locus YDR069C, strain doa4, active compounds read low 1.02 | locus YDR101C, strain arx1, active compounds read low 1.01 | locus YDR137W, strain rgp1, active compounds read low 1.01 | locus YDR159W, strain sac3, active compounds read low 1.01 | locus YDR162C, strain NBP2, active compounds read low 1.04 | locus YDR195W, strain ref2 0.999 | locus YDR297W, strain sur2, active compounds read low 1.01 | locus YDR318W, strain mcm21, active compounds read low 1.02 | locus YDR334W, strain swr1, active compounds read low 1.02 | locus YDR335W, strain msn5, active compounds read low 1.02 | locus YDR388W, active compounds read low 1.01 | locus YDR392W, strain spt3, active compounds read low 1.01 | locus YDR502C, strain sam2, active compounds read low 1.01 | locus YEL003W, strain gim4, active compounds read low 1.02 | locus YEL037C, strain rad23, active compounds read low 1.02 | locus YEL061C, strain CIN8 (second series), active compounds read low 1.03 | locus YER015W, strain faa2, active compounds read low 1.02 | locus YER016W, strain bim1, active compounds read low 1.02 | locus YER110C, active compounds read low 0.992 | locus YER111C, strain swi4, active compounds read low 1.01 | locus YER155C, strain BEM2 (second series), active compounds read low 1.03 | locus YER155C, strain BEM2, active compounds read low 1 | locus YER167W, strain BCK2, active compounds read low 1.01 | locus YFR010W, strain ubp6, active compounds read low 1.01 | locus YGL078C, strain dbp3, active compounds read low 1 | locus YGL086W, strain mad1, active compounds read low 1.02 | locus YGL167C, strain pmr1, active compounds read low 1.02 | locus YGL173C, strain kem1, active compounds read low 1.01 | locus YGL227W, strain vid30, active compounds read low 1.02 | locus YGL240W, strain doc1, active compounds read low 1.02 | locus YGL248W, strain PDE1, active compounds read low 1.05 | locus YGL253W, strain hxk2, active compounds read low 1.01 | locus YGR078C, strain PAC10, active compounds read low 1.05 | locus YGR135W, strain pre9, active compounds read low 1.05 | locus YGR252W, strain gcn5, active compounds read low 1.08 | locus YHR013C, strain ard1, active compounds read low 1.02 | locus YHR027C, strain rpn1, active compounds read low 1.02 | locus YHR079C, strain IRE1 (second series), active compounds read low 0.995 | locus YHR094C, strain hxt1, active compounds read low 0.992 | locus YHR129C, strain ARP1, active compounds read low 1.03 | locus YHR142W, strain chs7, active compounds read low 1.03 | locus YHR200W, strain rpn10, active compounds read low 1.02 | locus YIL066C, strain RNR3, active compounds read low 1.02 | locus YIL073C, strain SPO22, active compounds read low 1.1 | locus YIL125W, strain kgd1, active compounds read low 1.01 | locus YIR030C, strain dcg1, active compounds read low 0.991 | locus YJL092W, strain hpr5, active compounds read low 1.01 | locus YJL095W, strain BCK1 (second series), active compounds read low 1.01 | locus YJL095W, strain BCK1, active compounds read low 1.1 | locus YJL115W, strain asf1, active compounds read low 1 | locus YJL129C, strain trk1, active compounds read low 1.03 | locus YJL134W, strain LCB3, active compounds read low 1.01 | locus YJL154C, strain vps35, active compounds read low 1.03 | locus YJL164C, strain tpk1, active compounds read low 1.03 | locus YJL166W, strain qcr8, active compounds read low 1.01 | locus YJL168C, strain set2, active compounds read low 1.01 | locus YJL187C, strain SWE1 (second series), active compounds read low 1.03 | locus YJL187C, strain SWE1, active compounds read low 1.02 | locus YJR043C, strain POL32, active compounds read low 1.09 | locus YKL009W, strain mrt4, active compounds read low 1 | locus YKL068W, active compounds read low 1.01 | locus YKL085W, strain MDH1 (second series), active compounds read low 0.994 | locus YKL085W, strain MDH1, active compounds read low 0.994 | locus YKL160W, strain elf1, active compounds read low 1.02 | locus YKL190W, strain CNB1, active compounds read low 1.02 | locus YKR001C, strain vps1, active compounds read low 1.06 | locus YKR026C, strain gcn3, active compounds read low 1.02 | locus YKR091W, strain srl3, active compounds read low 1.02 | locus YLL001W, strain dnm1, active compounds read low 1.01 | locus YLL026W, active compounds read low 1.02 | locus YLL041C, strain sdh2, active compounds read low 1.01 | locus YLR027C, strain aat2, active compounds read low 1.03 | locus YLR039C, strain RIC1, active compounds read low 1.13 | locus YLR058C, strain SHM2, active compounds read low 1.04 | locus YLR102C, strain apc9, active compounds read low 0.99 | locus YLR221C, strain rsa3, active compounds read low 1.01 | locus YLR258W, strain gsy2, active compounds read low 1.01 | locus YLR262C, strain YPT6 (second series), active compounds read low 1.03 | locus YLR268W, strain sec22, active compounds read low 1.04 | locus YLR320W, strain mms22, active compounds read low 1.02 | locus YLR330W, strain CHS5, active compounds read low 1.01 | locus YLR342W, strain FKS1 (second series), active compounds read low 1.03 | locus YLR342W, strain FKS1, active compounds read low 1.02 | locus YLR357W, strain rsc2, active compounds read low 1 | locus YLR370C, strain arc18, active compounds read low 1.01 | locus YLR371W, strain rom2, active compounds read low 1.02 | locus YLR384C, strain iki3, active compounds read low 1.04 | locus YLR418C, strain cdc73, active compounds read low 1.06 | locus YML016C, strain PPZ1, active compounds read low 1.01 | locus YML032C, strain rad52, active compounds read low 0.992 | locus YML120C, strain ndi1, active compounds read low 1.02 | locus YML124C, strain tub3, active compounds read low 0.99 | locus YMR058W, strain fet3, active compounds read low 1.01 | locus YMR078C, strain ctf18, active compounds read low 0.998 | locus YMR125W, strain sto1, active compounds read low 1.02 | locus YMR129W, active compounds read low 1.01 | locus YMR205C, strain PFK2, active compounds read low 1.02 | locus YMR223W, strain ubp8, active compounds read low 1.01 | locus YMR231W, strain pep5, active compounds read low 1 | locus YMR307W, strain GAS1, active compounds read low 1.2 | locus YNL067W, strain RPL9B, active compounds read low 1.03 | locus YNL071W, strain lat1, active compounds read low 1.02 | locus YNL153C, strain GIM3, active compounds read low 1.06 | locus YNL209W, strain ssb2, active compounds read low 1.02 | locus YNL233W, strain BNI4, active compounds read low 1.08 | locus YNL248C, strain rpa49, active compounds read low 1.01 | locus YNL250W, strain rad50, active compounds read low 1.01 | locus YNL271C, strain bni1, active compounds read low 0.997 | locus YNL298W, strain CLA4, active compounds read low 1.01 | locus YNL307C, strain MCK1, active compounds read low 0.995 | locus YNL322C, strain KRE1 (second series), active compounds read low 1.02 | locus YNR049C, strain mso1, active compounds read low 1.01 | locus YNR052C, strain pop2, active compounds read low 0.989 | locus YOL012C, strain htz1 1.07 | locus YOL147C, strain pex11, active compounds read low 1 | locus YOR001W, strain rrp6, active compounds read low 1.02 | locus YOR061W, strain CKA2, active compounds read low 1.02 | locus YOR069W, strain VPS5, active compounds read low 1.01 | locus YOR070C, strain gyp1, active compounds read low 1 | locus YOR080W, strain dia2, active compounds read low 1.01 | locus YOR083W, strain WHI5, active compounds read low 1.02 | locus YOR106W, strain vam3, active compounds read low 1.01 | locus YOR136W, strain idh2, active compounds read low 0.993 | locus YOR144C, strain elg1, active compounds read low 0.993 | locus YOR184W, strain ser1, active compounds read low 1.03 | locus YOR265W, strain rbl2, active compounds read low 1.01 | locus YOR270C, strain vph1, active compounds read low 1.05 | locus YOR290C, strain snf2, active compounds read low 1.02 | locus YOR316C, strain cot1, active compounds read low 1 | locus YPL051W, strain arl3, active compounds read low 0.993 | locus YPL055C, strain LGE1, active compounds read low 1.11 | locus YPL078C, strain atp4, active compounds read low 1.01 | locus YPL106C, strain sse1, active compounds read low 1.01 | locus YPL240C, strain hsp82, active compounds read low 1.01 | locus YPL241C, strain CIN2, active compounds read low 1.01 | locus YPR119W, strain clb2, active compounds read low 0.993 | locus YPR141C, strain kar3, active compounds read low 0.994 | locus YPR163C, strain tif3, active compounds read low 1.01 | locus YPR167C, strain met16, active compounds read low 1.01 | strain wtn01, active compounds read low 1.02
